High-throughput results as filed in PubChem BioAssay.
The list is not random: actives were taken first. Their share in the collection is about 3%.
TrxR1 substrate: substrates of rat thioredoxin reductase 1; O89049; purified TrxR1 substrate turnover, NADPH consumption readout; Potency, µM (doses to about 114 µM), without a hit: at the highest dose activity change, negative = substrate turnover; 390,000 tested, 0.01% active; further: on the % scale 0 is the no-effect control and ±100 the full control effect; nearly all actives have a fitted effect of over 50% in size
Target sequence (O89049 whole entry, looked up): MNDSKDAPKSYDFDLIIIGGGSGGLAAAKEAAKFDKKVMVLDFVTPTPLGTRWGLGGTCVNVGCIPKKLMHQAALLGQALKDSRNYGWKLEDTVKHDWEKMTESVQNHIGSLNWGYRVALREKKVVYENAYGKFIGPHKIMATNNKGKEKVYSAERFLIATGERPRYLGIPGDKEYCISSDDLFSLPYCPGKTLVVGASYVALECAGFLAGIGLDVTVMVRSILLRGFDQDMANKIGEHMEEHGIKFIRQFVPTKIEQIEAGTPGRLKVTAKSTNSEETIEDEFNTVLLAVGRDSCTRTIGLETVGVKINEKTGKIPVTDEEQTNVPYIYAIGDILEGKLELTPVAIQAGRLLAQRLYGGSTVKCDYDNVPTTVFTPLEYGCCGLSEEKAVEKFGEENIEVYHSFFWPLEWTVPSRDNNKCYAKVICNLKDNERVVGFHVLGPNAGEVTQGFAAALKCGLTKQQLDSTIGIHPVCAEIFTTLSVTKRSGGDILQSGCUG
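Rat TrxR1, dispensed at 90 nM, was prereduced with 400 uM NADPH (final) for 5 min at ~22 deg C, then incubated with compound 15 min before 400 uM selenite. A first-read NADPH fluorescence drop versus no-compound background flagged substrates.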
A549 tox-1: A549 cytotoxicity, counter-screen for Nrf2 inhibitors | 390,000 tested, 0.16% active | AID 504648 | A549 ARE-Fluc cells, CellTiter-Fluor viability, 18-24 h | Potency, µM (doses to about 46 µM), without a hit: at the highest dose activity change, negative = cytotoxicity, hits mostly inhibitors; further: on the % scale 0 is the no-effect control and ±100 the full control effect
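Cytotoxicity counterscreen: CellTiter-Fluor fluorescence was measured in A549 ARE_Fluc cells after 18-24 h of compound exposure in a concentration series. The subsequent BugLite luminescent read reports ARE-luciferase activity.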
TrxR1 inh: rat TrxR1 inhibition. O89049. recombinant rTrxR1, NADPH fluorescence consumption, selenite substrate. Potency, µM (top dose mostly 114 µM), for inactives: at the top dose activity change, negative = inhibition, hits mostly inhibitors. 390,000 tested, 1% active; further: on the % scale 0 is the no-effect control and ±100 the full control effect; nearly all actives have a fitted effect of over 65% in size
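Rat TrxR1 (90 nM in the dispensed reagent) was pre-reduced with 400 uM NADPH for 5 min at room temperature, then incubated with compound for 15 min. After 400 uM selenite was added, NADPH fluorescence (Ex 340/Em 450 nm) was followed for 8 min.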
Nrf2 ARE act: activates Nrf2 signaling; AREc32 ARE-luciferase reporter (MCF7-derived line), luminescence, 24 h; Potency, µM (titrated, usually from 46.1 µM), without a hit: top-dose activation, usual class: activators; 410,000 tested, 0.31% active; further: % of control where 0% means no effect; nearly all actives have a fitted effect of over 65% in size
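Luciferase luminescence (Steady-Glo, 30 min at room temperature) served as the read-out of ARE activation in AREc32 cells treated with compounds for 24 hr at 37 deg C.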
GALK inh: galactokinase (human) inhibition. P51570. Purified GALK, Kinase-Glo residual ATP luminescence. Potency, µM (highest dose often 57.5 µM), for the others: top-dose activity change, negative = inhibition, actives largely listed as inhibitors. 270,000 tested, 0.007% active; further: on the % scale 0 is the no-effect control and ±100 the full control effect
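5 nM enzyme, 35 uM ATP, 100 uM galactose, 20 mM HEPES pH8.0, 5 mM MgCl2; 1 h RT; residual ATP by Kinase-Glo Plus luminescence, qHTS format.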
Nrf2 block: Nrf2 pathway inhibition; 360,000 tested, 2.1% active; Potency, µM (series often up to 46 µM), for inactives: at the highest dose activity change, negative = inhibition, hits mostly inhibitors; A549 ARE-Fluc reporter, luciferase luminescence, 18-24 h; further: on the % scale 0 is the no-effect control and ±100 the full control effect; nearly all actives have a fitted effect of over 60% in size
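Concentration-response testing used A549 ARE_Fluc cells at 5000 cells/well. Following an 18-24 h compound incubation, viability was read by fluorescence (Ex 405/Em 525) and luciferase output by luminescence.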
FLuc counter 3: firefly luciferase inhibition, Nrf2 hit validation; shares compounds with Nrf2 block; purified firefly luciferase, luminescence inhibition; Potency, µM (highest dose often 57.5 µM), without a hit: at the highest dose activity change, negative = inhibition, actives largely listed as inhibitors; 1,400 tested, 4% active; further: on the % scale 0 is the no-effect control and ±100 the full control effect; nearly all actives have a fitted effect of over 65% in size
A549 tox-2: A549 cytotoxicity, Nrf2 inhibitor counterscreen. shares compounds with Nrf2 block. A549 ARE-Fluc cells, cytotoxicity counterscreen. Potency, µM (doses to about 46.1 µM), for inactives: at the highest dose activity change, negative = cytotoxicity, most hits filed as inhibitors. 1,400 tested, 2% active. AID 720523;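 further: cells exposed to compounds for 18 to 24 hours; on the % scale 0 is the no-effect control and ±100 the full control effect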
Nrf2 ARE inh: reduces Nrf2 ARE reporter signal in A549 cells | Potency, µM (top dose mostly 46.1 µM), without a hit: top-dose activity change, negative = inhibition, actives largely listed as inhibitors | 1,400 tested, 74% active | shares compounds with Nrf2 block | A549 ARE-firefly luciferase reporter, luminescence; further: on the % scale 0 is the no-effect control and ±100 the full control effect; nearly all actives have a fitted effect of over 65% in size
Numbers without * were called inactive; i = inactive; u = inconclusive; x = not tested or not shown; [ ] = another dose, or the depositor's remark. The call rests on the fitted dose curve; in most records, active means well fitted curve in the direction sought with a large enough effect; inconclusive means small, poorly fitted or top-dose-only effect, or another doubt; inactive means no such curve, though single readings can be large; an effect the other way counts as inactive or inconclusive. Potency means the concentration at half of the fitted maximal effect.

SMILES	TrxR1 substrate	A549 tox-1	TrxR1 inh	Nrf2 ARE act	GALK inh	Nrf2 block	others
Cc1ccc(-n2c(=O)c3c4c(sc3n(CC(=O)Nc3cccc(Cl)c3)c2=O)CCCCC4)cc1C	2%	-8%	20%	0%	x	-8%
C=Cc1ccc(Cn2c(C(=O)O)c(CNCc3ccccc3)c3ccc(OC)cc32)cc1	4%	u	5%	0%	x	15%
COc1ccccc1CNc1ncnc2sccc12	-11%	-2%	-12%	5%	1%	3.3µM*	FLuc counter 3=-13%;A549 tox-2=-9%;Nrf2 ARE inh=4.1µM*
Cc1csc(CNc2ncnc3ccc(-c4ccc5c(c4)OCO5)cc23)n1	x	-9%	x	x	x	10%
CC(C)NS(=O)(=O)c1ccc(NC(=S)NC(=O)c2ccc(-c3ccccc3)cc2)cc1	11%[57.1 µM]	-5%	3%[11.4 µM]	0%	-1%	2.1µM*	FLuc counter 3=-1%;A549 tox-2=-9%;Nrf2 ARE inh=4.6µM*
O=C(Nc1ccc(C(F)(F)F)cc1)C1(c2cccs2)CCOCC1	-4%[57.1 µM]	1%	9%[57.1 µM]	7%	x	x
CC1CCCc2sc3nc(SCC(=O)c4ccc(Br)cc4)nc(N)c3c21 (configuration not stated)	3%	-3%	4%	7%	x	-13%
Cc1cc(C(C)(C)C)cc(C)c1C[n+]1ccc2ccccc2c1	-4%	-18%	-7%	-1%	0%	3.7µM*	FLuc counter 3=3%;A549 tox-2=-5%;Nrf2 ARE inh=2.3µM*
Cc1nc(-n2nc(C)c(Cc3ccccc3Cl)c2C)sc1C(=O)Nc1ccccc1F	-2%	1%	22%	0%	x	3%
O=C(Nc1ccc2nc(SCCOc3ccccc3Cl)sc2c1)c1cccs1	14%	0%	34%	2%	x	9.2µM*	FLuc counter 3=-18%;A549 tox-2=-3%;Nrf2 ARE inh=8.2µM*
O=C(Nc1cccc(Cl)c1)C1CCCN(c2ncnc3c2nc2n3CCCCC2)C1 (configuration not stated)	-1%	-21%	5%	4%	x	-5%[9.27 µM]
CN(C(=O)CSc1nc2ccc(NC(=O)c3ccccc3F)cc2s1)c1ccccc1	14%	u	24%	-1%	x	u
CN(C)S(=O)(=O)c1ccc(Nc2nc(C3CC3)nc3c2nnn3Cc2ccccc2Cl)cc1	58%	-24%	43%	6%	0%	5.8µM*	FLuc counter 3=2%;A549 tox-2=-24%;Nrf2 ARE inh=4.1µM*
CCc1nc(N)nc(N)c1-c1ccc(Cl)c([N+](=O)[O-])c1	-4%	-1%	-7%	8%	x	0.37µM*	FLuc counter 3=1%;A549 tox-2=-5%;Nrf2 ARE inh=0.92µM*
CC(C)CCN(Cc1ccco1)C(=O)Cn1ncc2c([nH]c3ccccc32)c1=O	-2%	2%	11%	9%	x	-16%
O=C(Nc1ccc2c(c1)OCCO2)c1cccc2nc3ccccc3nc12	-10%	21µM*	-8%	0%	1%	2.6µM*	FLuc counter 3=u;A549 tox-2=12µM*
O=c1c2cc3c(cc2nc2sc(Nc4ccc(F)cc4F)nn12)OCO3	4%	0%	6%	0%	x	8%[9.27 µM]
COc1cccc(C2c3c(ncn(-c4ccccc4-c4ccccc4)c3=N)Oc3ccc4ccccc4c32)c1 (configuration not stated)	x	-1%	x	x	x	18%
CC(=O)Nc1ccc2c(c1)nc1n2CCN(C2CCCCC2)C1	31%[57.1 µM]	0%	-5%[57.1 µM]	0%	9%	u
Cc1cccc2cc(CN(C(=O)c3cnccn3)C3CCCCC3)c(Cl)nc12	-1%	-1%	7%	0%	1%	u
COc1ccc(C(O)c2nc3ccccc3n2C)cc1OC (configuration not stated)	11%	-5%[1.84 µM]	6%	0%	1%	3.7µM*	FLuc counter 3=0%;A549 tox-2=1%;Nrf2 ARE inh=u
Cc1cc(Nc2ccccc2C(=O)O)n(-c2ccc([N+](=O)[O-])cc2)n1	-9%	u	4%	0%	-1%	6.5µM*	FLuc counter 3=-14%;A549 tox-2=-5%;Nrf2 ARE inh=u
Cc1ccc(C(=O)Nc2nc(-c3ccccn3)cs2)cc1S(=O)(=O)N1CCOCC1	-8%	u	-1%	0%	x	8.2µM*	FLuc counter 3=11µM*;A549 tox-2=u;Nrf2 ARE inh=1.6µM*
COc1ccc(Nc2nc(-c3ccc(C)cc3)nc3ccccc23)c(OC)c1	-6%[57.1 µM]	14%	5%[57.1 µM]	-1%	x	x
NC(=Nc1nc(-c2ccccn2)cc2ccccc12)c1ccccn1	-10%	-17%	-16%	-1%	x	1.5µM*	FLuc counter 3=-3%;A549 tox-2=-23%;Nrf2 ARE inh=1.6µM*
SMILES	TrxR1 substrate	A549 tox-1	TrxR1 inh	Nrf2 ARE act	GALK inh	Nrf2 block	others
Cc1cc(C)c(NC(=O)CSc2ncc3c(n2)-c2cc(Cl)ccc2N(C)S3(=O)=O)c(C)c1	14%[57.1 µM]	-18%	19%[57.1 µM]	-1%	x	4.6µM*	FLuc counter 3=3%;A549 tox-2=-19%;Nrf2 ARE inh=30%
COc1ccccc1CNC(=O)C1CCN(S(=O)(=O)c2cn(C)cn2)CC1	-3%[57.1 µM]	12%	5%[57.1 µM]	-1%	x	x
O=C(Nc1ccccc1Cl)[C@H](CSCc1ccccc1)N1Cc2ccccc2C1=O	1%	-10%	11%	1%	x	-20%
COc1ccc(CN(C)Cc2nc(Cc3cccc(F)c3)no2)c2cccnc12	-2%[57.1 µM]	u	-1%[57.1 µM]	2%	4%	3.3µM*	FLuc counter 3=0%;A549 tox-2=-7%;Nrf2 ARE inh=u
COc1ccccc1N1CCN(c2ncnc3c2c(-c2ccccc2)cn3-c2cccc(C)c2)CC1	5%[57.1 µM]	9%	10%[57.1 µM]	2%	x	x
CCCC1=Nc2cc(C(=O)NCCc3ccccc3)ccc2Sc2ccc(C)cc21	-4%	-11%	3%	-1%	x	u
C=CC[n+]1c(/C=C2\C=Cc3cc(C)ccc3N2CC)ccc2ccccc21	-9%	u	9%	-1%	1%	4.6µM*	FLuc counter 3=-27%;A549 tox-2=15µM*;Nrf2 ARE inh=2.3µM*
Cn1c(=O)c2c(nc(NCc3ccccc3)n2C)n(C)c1=O	6%	4%	16%	4%	2%	-11%
COc1ccc(S(=O)(=O)N2CCN(C(=O)c3cc(-c4ccc(Br)cc4)n[nH]3)CC2)cc1OC	6%	-13%	25%	3%	-3%	21µM*
O=C(NCc1ccccc1Cl)c1ccc(CS(=O)(=O)c2ccccc2)o1	0%	2%	4%	2%	15%	11%
O=C(CSc1nc2c([nH]c3ccccc32)c(=O)n1-c1cccc(Cl)c1)N1CCCC1	6%[57.1 µM]	1%	19%[57.1 µM]	3%	x	x
CCN(Cc1cccc(S(=O)(=O)O)c1)c1ccc(C(=C2C=CC(=[N+](CC)Cc3cccc(S(=O)(=O)O)c3)C=C2)c2ccc(O)cc2S(=O)(=O)O)cc1	-18%	x	37%[0.0914 µM]	x	x	x	FLuc counter 3=9.5µM*;A549 tox-2=u;Nrf2 ARE inh=8.2µM*
